# From the supplement of paper PMC6555819
# Assays:
# Test in all cases: PBM binding z-score (relative to random genomic background probes); higher = stronger binding; sequences stand for … in GC…GCGATTGACAGCGTAGAATGAAGG
# [1] = system: FXR:RXRa (NR concentration 270 nM, RXRa partner concentration 90 nM)
# Procedure, shortened: (§1)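 Regression normalization was applied to scanned fluorescence from custom Agilent 4×180K protein-binding microarrays. Before scanning, arrays were incubated 1 h with ligand-free nuclear receptor dimers, and binding was detected with antibodies against each partner (one per run). Binding z-scores use the random background probes as reference.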
# [2] = system: LXRa:RXRa (NR concentration 270 nM, RXRa partner concentration 90 nM)
# Procedure, shortened: as §1
# [3] = system: LXRa homodimer (NR concentration 270 nM)
# Procedure, shortened: as §1
# [4] = system: LXRb:RXRa (NR concentration 270 nM, RXRa partner concentration 90 nM)
# Procedure, shortened: as §1
# [5] = system: LXRb homodimer (NR concentration 270 nM)
# Procedure, shortened: as §1
# [6] = system: PPARa:RXRa (NR concentration 270 nM, RXRa partner concentration 90 nM)
# Procedure, shortened: as §1
# [7] = system: PPARg:RXRa (NR concentration 180 nM, RXRa partner concentration 90 nM)
# Procedure, shortened: as §1
# [8] = system: PPARg:RXRa 270nM:90nM, anti-RXR (NR concentration 270 nM, RXRa partner concentration 90 nM)
# Procedure, shortened: as §1
# [9] = system: PPARg:RXRa 30nM:10nM, anti-RXR (NR concentration 30 nM, RXRa partner concentration 10 nM)
# Procedure, shortened: as §1
# [10] = system: PPARg:RXRa 90nM:30nM, anti-RXR (NR concentration 90 nM, RXRa partner concentration 30 nM)
# Procedure, shortened: as §1
# [11] = system: PPARg:RXRa DBDmut IVT, anti-RXR (DBD mutation: RXRa K156A/R161A, NR concentration 270 nM, RXRa partner concentration 90 nM)
# Procedure, shortened: as §1
# [12] = system: PPARg:RXRa IVT, anti-PPARg (NR concentration 270 nM, RXRa partner concentration 90 nM)
# Procedure, shortened: as §1
# [13] = system: PPARg DBDmut:RXRa IVT, anti-PPARg (DBD mutation: PPARg1 K132A/R137A, NR concentration 270 nM, RXRa partner concentration 90 nM)
# Procedure, shortened: as §1
# [14] = system: PPARg DBDmut IVT, anti-PPARg (DBD mutation: PPARg1 K132A/R137A, NR concentration 270 nM)
# Procedure, shortened: as §1
# [15] = system: PPARg homodimer (NR concentration 180 nM)
# Procedure, shortened: as §1
# [16] = system: PXR:RXRa (NR concentration 270 nM, RXRa partner concentration 90 nM)
# Procedure, shortened: as §1
# [17] = system: PXR homodimer (NR concentration 270 nM)
# Procedure, shortened: as §1
# [18] = system: RARa:RXR (NR concentration 270 nM, RXRa partner concentration 90 nM)
# Procedure, shortened: as §1
# [19] = system: RARa homodimer (NR concentration 270 nM)
# Procedure, shortened: as §1
# [20] = system: RARb:RXRa (NR concentration 270 nM, RXRa partner concentration 90 nM)
# Procedure, shortened: as §1
Sequence,PBM binding z-score [1],PBM binding z-score [2],PBM binding z-score [3],PBM binding z-score [4],PBM binding z-score [5],PBM binding z-score [6],PBM binding z-score [7],PBM binding z-score [8],PBM binding z-score [9],PBM binding z-score [10],PBM binding z-score [11],PBM binding z-score [12],PBM binding z-score [13],PBM binding z-score [14],PBM binding z-score [15],PBM binding z-score [16],PBM binding z-score [17],PBM binding z-score [18],PBM binding z-score [19],PBM binding z-score [20]
TCTTGTAGATCAAGCAGATTAAGAAAGCCTGAGT,0.096,-0.059,-0.156,0.0422,-0.403,0.442,-0.257,1.19,2.63,2.02,1.46,0.135,-0.162,0.384,-0.288,0.232,-0.000804,0.536,-0.326,-0.301
CGTCCAAGGTCAACGTCAGTGAAAGAGACTCGAA,7.13,5.39,0.128,4.19,0.597,5.64,5.37,5.51,1.61,4.17,3.75,3.71,0.344,-0.9,2.39,3.66,0.793,4.09,1.2,5.37
AGAACGAGGGCACGCTGAGTAGATAGCAGAGTAG,0.37,0.529,-0.626,0.201,-0.892,2.15,2.28,1.87,0.547,1.18,4.04,3.83,1.29,0.195,0.114,0.201,-0.149,0.712,-0.354,2.4
AATACAGGGTCACCGTAGGCCAGAGTACGCACAG,7.2,6.43,1.2,4.96,0.78,6.14,7.71,6.83,3.15,5.65,3.34,4.88,1.63,0.332,2.04,4.97,0.366,5.28,0.752,4.8
AGAGACAGGTGATGAAGGTAACTCAGGCTATCAT,0.266,0.0997,0.0687,0.476,0.372,0.328,0.629,0.513,0.448,0.733,-0.111,0.416,0.748,0.187,0.847,0.283,0.671,0.263,1.15,0.706
TCTGCTAGGTCAACGATGGTCACCTAATCTGCTA,3.57,2.97,0.264,2.05,-0.183,3.49,2.96,3.36,1.98,2.76,4.12,4.82,0.776,0.398,0.811,2.12,-0.994,2.8,-0.586,4.2
CAAACTAGGTCATAGGTCAAAGTCGAGCCAACCA,7.12,5.85,3.78,5.36,1.14,7.84,12.8,10.5,11.6,12,8.12,8.93,3.18,1.68,3.4,5.05,0.241,7.38,0.929,4.76
CAAACTAGGTCAAGGTCAGAGTCGGTTTGTGCCA,5.93,4.35,1.98,3.26,0.405,5.7,9.05,7.77,6.36,8.17,8.39,8.85,4.94,5.19,4.13,4.13,1.18,4.4,2.46,5.06
GCTGCTAAGTCAGGTTGGTCAGCTAACGGGTACG,-0.434,-0.657,-0.43,-0.836,-0.829,-0.794,-0.46,-0.678,-0.924,-0.942,-0.0465,-0.681,-1.49,-1.03,-0.201,-0.468,-0.643,-0.502,-0.643,-0.0361
ATATGTAGGTTATCGGGTCATTCACTTTGCGCAT,3.3,3.17,2.13,3.23,1.51,5.02,7.09,6.26,3.66,5.87,7.73,7.65,4.35,2.87,2.48,3.44,1.07,4.15,2.17,2.64
CCTACTGCGCCAAAGGTCATTGATTCCAATGCTC,5.29,5.64,5.34,5.07,1.91,5.47,6.88,7.67,6.56,7.79,1.68,3.77,5.21,1.61,3.34,5.66,2.58,5.78,2.4,4.61
CGTCCAAGGTCAAAGGTAAGTGAAGAGATGACGG,7.07,5.81,0.609,4.33,0.945,6.03,7.34,7,5.4,6.76,3.99,4.46,0.556,-0.194,2.19,4.69,0.799,5.9,0.423,5.23
CCTTACGGGTCAAGGTTATGGCACGGGTGGTACG,5.49,3.7,0.0981,2.81,-0.233,4.86,4.26,4.73,1.8,3.51,1.51,3.59,-0.207,-0.604,1.88,3.27,0.134,4.13,1.04,4.04
GCAACGAGGGCATTCGAGTTGATAGCATGGCGAT,0.802,1.56,-0.374,0.0313,-0.641,1.15,0.475,0.0611,-0.488,-0.307,1.69,1.13,-0.431,-0.39,-0.299,3.66,1.02,0.56,-0.554,1.69
